Assay outcomes deposited in PubChem BioAssay by National Center for Advancing Translational Sciences (NCATS).
Most compounds without a hit are left out; they make up all but 2.4% or so of the library.
AmpC nodet inh: AmpC beta-lactamase inhibition, detergent-free assay | P00811 | AmpC nitrocefin hydrolysis, absorbance 480 nm, no detergent | Potency, µM (highest dose often 28.7 µM), inactives show at the top dose activity change, negative = inhibition | hit rate 1.8% among 71,000; further: % of control where 0% means no effect
Target sequence (P00811 whole entry, looked up): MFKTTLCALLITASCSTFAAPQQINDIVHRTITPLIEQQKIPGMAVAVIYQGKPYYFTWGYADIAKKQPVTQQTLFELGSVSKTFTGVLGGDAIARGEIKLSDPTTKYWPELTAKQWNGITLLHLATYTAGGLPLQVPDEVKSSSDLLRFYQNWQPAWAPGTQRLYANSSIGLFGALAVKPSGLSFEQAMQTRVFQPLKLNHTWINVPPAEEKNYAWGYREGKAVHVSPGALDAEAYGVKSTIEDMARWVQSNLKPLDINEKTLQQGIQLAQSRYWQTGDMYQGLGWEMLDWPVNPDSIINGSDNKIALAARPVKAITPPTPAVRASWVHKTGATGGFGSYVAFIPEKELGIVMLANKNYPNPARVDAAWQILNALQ
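AmpC in 20 mM phosphate buffer pH 7.0 was preincubated 15 min at room temperature with compounds. Nitrocefin (800 uM stock) was then added and hydrolysis followed at 480 nm every 20 s for 4 min.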
Prx2 Sm inh: blocks S. mansoni peroxiredoxin 2 enzymatic activity. S. mansoni Prx2 activity coupled to TGR/GSH (TGR is thioredoxin glutathione reductase), NADPH fluorescence loss, qHTS. Potency, µM. hit rate 0.07% among 65,000. AID 448
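Prx2 activity was followed as the loss of NADPH fluorescence (ex 365/em 450 nm), read every 30 sec for 8 min after H2O2 start. The enzyme mix (50 nM Prx2, 25 nM TGR, GSH, NADPH; pH 7.4 phosphate buffer) was incubated with compound for 15 min at room temperature first.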
AmpC inh det: blocks E. coli AmpC beta-lactamase in presence of detergent | P00811 | purified AmpC, nitrocefin hydrolysis with detergent | Potency, µM (highest dose often 28.7 µM), inactives show top-dose activity change, negative = inhibition | hit rate 0.09% among 71,000 | AID 584; active means well fitted curve in the direction sought with a large enough effect; inconclusive means small, poorly fitted or top-dose-only effect; further: on the % scale 0 is the no-effect control and ±100 the full control effect
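E. coli AmpC (5.3 nM) in 20 mM phosphate pH 7.0 with 0.01% Triton X-100, preincubated 15 min RT with compound; nitrocefin (2 uL of 800 uM stock) hydrolysis followed by 480 nm absorbance every 20 s over 4 min.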
LT uptake inh: blocks cellular internalization of anthrax lethal toxin; Cells, anthrax lethal toxin internalization, FRET ratio (460/530); Potency, µM (series often up to 40 µM), for inactives: at the top dose activity change, negative = inhibition, hits mostly inhibitors; hit rate 0.67% among 70,000; AID 912; further: on the % scale 0 is the no-effect control and ±100 the full control effect; nearly all actives have a fitted effect of over 50% in size
Starred values were filed as active, the others as inactive; [ ] = another dose, or the depositor's remark. Unless noted, the call rests on the fitted dose curve. Potency means the concentration at half of the fitted maximal effect.

How did Cc1ccc2cccc(OC(=O)N(C)c3ccccc3)c2n1 do in these assays?
AmpC nodet inh: 33.4%; AmpC inh det: 3.8%; LT uptake inh: 15.8µM*

How did CCOC(=O)c1ccc(OCc2nc(-c3cccs3)no2)cc1 do in these assays?
AmpC nodet inh: -3.0%; Prx2 Sm inh: >57; AmpC inh det: -1.0%; LT uptake inh: -35.7%

How did Cc1noc(NS(=O)(=O)c2ccc(NC(=O)CCn3c(=O)oc4ccccc43)cc2)c1C do in these assays?
AmpC nodet inh: -1.6%; Prx2 Sm inh: inconclusive; AmpC inh det: 8.6%; LT uptake inh: -9.1%

What do the screens show for `C(#CC1C=CC2OC(c3ccccc3)OCC2O1)c1ccccc1` (stereo not drawn)?
LT uptake inh: -4.0%[8 µM]

What do the screens show for `COc1ccc(NC(=O)C2CCCN(S(=O)(=O)c3c(C)n[nH]c3C)C2)cc1` (stereo not drawn)?
AmpC nodet inh: 8.0%; Prx2 Sm inh: >57; AmpC inh det: -4.6%; LT uptake inh: -1.9%

How did NC(=O)SCC(=O)Nc1ccc(Cl)c(Cl)c1 do in these assays?
AmpC nodet inh: 5.01µM*; AmpC inh det: 8.0%; LT uptake inh: -11.0%

Results for COc1ccc(S(=O)(=O)N2CCCC(C(=O)Nc3cccnc3)C2)cc1Cl (stereo not drawn) ?
AmpC nodet inh: 40.7%; Prx2 Sm inh: >57; AmpC inh det: 9.7%; LT uptake inh: -10.5%

Results for CCOC(=O)C1CCCN(c2c(NCC3CCCO3)c(=O)c2=O)C1 (stereo not drawn) ?
AmpC nodet inh: 3.16µM*[single pt active]; Prx2 Sm inh: >57; AmpC inh det: 11.4%; LT uptake inh: -6.0%

Results for Cc1cccc(N2CCN(C(=O)C3CCN(c4nnc(-n5cccc5)s4)CC3)CC2C)c1 (stereo not drawn) ?
AmpC nodet inh: 104.9%; Prx2 Sm inh: >57; AmpC inh det: 4.9%; LT uptake inh: 7.94µM*

What do the screens show for `COc1ccccc1-n1c(SCC(=O)NC(C)(C)C)nc(O)cc1=O`?
AmpC nodet inh: -3.6%; Prx2 Sm inh: >57; AmpC inh det: -2.5%; LT uptake inh: inconclusive

How did O=C1CCc2cc(S(=O)(=O)NC(Cc3ccccc3)C(=O)NC3CCCC3)ccc2N1 (stereo not drawn) do in these assays?
AmpC nodet inh: 3.98µM*[single pt active]; Prx2 Sm inh: >57; AmpC inh det: 14.5%; LT uptake inh: -16.7%

What do the screens show for `CN(C)c1ccc(/C=C2/C(=O)Nc3ccccc32)cc1`?
AmpC nodet inh: 19.3%; Prx2 Sm inh: >57; AmpC inh det: 0.0%; LT uptake inh: 12.6µM*

What do the screens show for `Nc1ccccc1O.O.O=C(O)[C@H]1[O][Sb][O][C@H]1C(=O)O`?
AmpC nodet inh: -4.6%[5.75 µM]; Prx2 Sm inh: 0.221*; AmpC inh det: -1.7%[5.75 µM]; LT uptake inh: inconclusive

What do the screens show for `COc1ccc2[nH]cc(CCNc3ncncc3-c3ccccc3C)c2c1`?
AmpC nodet inh: 11.4%; Prx2 Sm inh: >57; AmpC inh det: -3.9%; LT uptake inh: 10µM*

Results for CC1CCCCN1CCn1cnc2c([nH]c3ccccc32)c1=O (stereo not drawn) ?
AmpC nodet inh: 3.98µM*[single pt active]; Prx2 Sm inh: >57; AmpC inh det: 12.6%; LT uptake inh: 1.0%

What do the screens show for `CCCn1c(C)nc2c(c1=O)c1nc3ccccc3nc1n2-c1ccc2c(c1)OCCO2`?
AmpC nodet inh: 23.6%; Prx2 Sm inh: >57; AmpC inh det: 0.9%

Results for Cc1cc(=O)[nH]c(SCC(=O)Nc2cccc(C(F)(F)F)c2)n1 ?
AmpC nodet inh: -15.5%; Prx2 Sm inh: >57; AmpC inh det: -3.5%; LT uptake inh: 14.4%

Results for CCN1CCN(c2ncnc3ccc(Br)cc23)CC1 ?
AmpC nodet inh: -7.5%; Prx2 Sm inh: >57; AmpC inh det: -3.8%; LT uptake inh: -14.7%

Results for CCOC(=O)N1CCN(c2c(NCCN3CCN(Cc4ccccc4)CC3)c(=O)c2=O)CC1 ?
AmpC nodet inh: 3.98µM*[single pt active]; Prx2 Sm inh: >57; AmpC inh det: 11.6%; LT uptake inh: -9.7%

How did O=c1oc2ccccc2n1CCn1c2ccccc2c2nc3ccccc3nc21 do in these assays?
AmpC nodet inh: -3.6%; Prx2 Sm inh: >57; AmpC inh det: -3.4%; LT uptake inh: 8.9%

How did Cc1nnc(SCCn2c(N3CCN(c4ccccc4)CC3)nc3c2c(=O)n(C)c(=O)n3C)s1 do in these assays?
AmpC nodet inh: -19.4%; Prx2 Sm inh: >57; AmpC inh det: 9.1%; LT uptake inh: 14.9%

How did COc1cccc(CNC(=O)c2nnn(CC(=O)Nc3ccc(C)c(C)c3)c2N)c1 do in these assays?
AmpC nodet inh: -8.4%; Prx2 Sm inh: >57; AmpC inh det: 2.0%; LT uptake inh: -11.5%

Results for O=S1(=O)CC=C(CSc2nc3ccccc3[nH]2)C1 ?
AmpC nodet inh: -16.4%; Prx2 Sm inh: >57; AmpC inh det: 13.4%; LT uptake inh: 4.8%

Results for COc1ccc(NC(=O)Cn2nc(C(F)(F)F)c3c2CCCC3)c(OC)c1 ?
AmpC nodet inh: 52.3%; Prx2 Sm inh: >57; AmpC inh det: -6.9%; LT uptake inh: 12.6µM*

Results for CCCn1c(C2CC(=O)N(c3cc(OC)ccc3OC)C2)nc2ccccc21 (stereo not drawn) ?
AmpC nodet inh: 110.2%; Prx2 Sm inh: >57; AmpC inh det: 15.8%; LT uptake inh: -7.0%

How did CCOC(=O)OCC do in these assays?
AmpC nodet inh: -5.3%; AmpC inh det: 6.4%; LT uptake inh: -0.6%

Results for COc1ccccc1S(=O)(=O)Cc1ccc(C(=O)NCc2cccnc2)o1 ?
AmpC nodet inh: 3.98µM*[single pt active]; Prx2 Sm inh: >57; AmpC inh det: 15.0%; LT uptake inh: -21.0%

How did COc1cccc(C2CC(c3c(F)cccc3Cl)n3nc(N)nc3N2)c1 (stereo not drawn) do in these assays?
AmpC nodet inh: 35.2%; Prx2 Sm inh: >57; AmpC inh det: -2.0%; LT uptake inh: -18.3%

What do the screens show for `O=C(NCc1ccc2c(c1)OCO2)Oc1ccccc1`?
AmpC nodet inh: 3.98µM*[single pt active]; Prx2 Sm inh: >57; AmpC inh det: 12.7%; LT uptake inh: -7.9%

Results for CC12CCC(=O)N1C(C(=O)Nc1cccc3ccccc13)CS2 (stereo not drawn) ?
AmpC nodet inh: 3.8%; Prx2 Sm inh: >57; AmpC inh det: 0.5%; LT uptake inh: -7.7%

What do the screens show for `CC1(C)Cc2c(c(N3CCOCC3)nc3sc(C(=O)N4CCCCC4)c(N)c23)CO1`?
AmpC nodet inh: 3.98µM*[single pt active]; Prx2 Sm inh: >57; AmpC inh det: 25.1%; LT uptake inh: -10.3%

Results for O=C(c1ccccc1C(=O)N1CCN(c2ccccc2F)CC1)N1CCN(c2ccccc2F)CC1 ?
AmpC nodet inh: 129.3%; AmpC inh det: -0.7%; LT uptake inh: -13.6%

Results for CC(=O)Nc1ccc(S(=O)(=O)Nc2cccc(-c3nc4cc(C)ccc4o3)c2)cc1 ?
AmpC nodet inh: 38.5%; Prx2 Sm inh: >57; AmpC inh det: -4.1%; LT uptake inh: 12.6µM*

Results for c1csc(Cn2c(-c3cccs3)nc3ccccc32)c1 ?
AmpC nodet inh: -6.3%; Prx2 Sm inh: >57; AmpC inh det: -2.7%; LT uptake inh: -1.3%

Results for O=C(NCc1cccnc1)c1ccccc1Br ?
AmpC nodet inh: 3.2%; Prx2 Sm inh: >57; AmpC inh det: -0.9%; LT uptake inh: -1.7%

What do the screens show for `CC(C)=CCC/C(C)=C/CO/N=C1/C[C@@H](O)[C@@H](O)[C@@H]2[C@@H]3C(=O)N([C@@H](C)c4ccccc4)C(=O)[C@H]3CC[C@H]12`?
LT uptake inh: -6.4%[8 µM]
